The values that follow come from PubChem BioAssay.

The target in the test is Albumin (Bos taurus) (UniProt P02769). Put plainly: compounds binding labelled BSA control protein – biochemical, small-molecule microarray, Alexa647 label, 635/667 nm fluorescence, artefact control for SMM control protein annotation, profiling panel (AID 1118).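 Note: score merges 667 nm emission intensity and signal-to-noise per printed compound spot.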 The settings on record: BSA-A647 binding, fluorescence 635 nm, higher = more signal.
Albumin (Bos taurus), sequence (P02769 whole entry, looked up): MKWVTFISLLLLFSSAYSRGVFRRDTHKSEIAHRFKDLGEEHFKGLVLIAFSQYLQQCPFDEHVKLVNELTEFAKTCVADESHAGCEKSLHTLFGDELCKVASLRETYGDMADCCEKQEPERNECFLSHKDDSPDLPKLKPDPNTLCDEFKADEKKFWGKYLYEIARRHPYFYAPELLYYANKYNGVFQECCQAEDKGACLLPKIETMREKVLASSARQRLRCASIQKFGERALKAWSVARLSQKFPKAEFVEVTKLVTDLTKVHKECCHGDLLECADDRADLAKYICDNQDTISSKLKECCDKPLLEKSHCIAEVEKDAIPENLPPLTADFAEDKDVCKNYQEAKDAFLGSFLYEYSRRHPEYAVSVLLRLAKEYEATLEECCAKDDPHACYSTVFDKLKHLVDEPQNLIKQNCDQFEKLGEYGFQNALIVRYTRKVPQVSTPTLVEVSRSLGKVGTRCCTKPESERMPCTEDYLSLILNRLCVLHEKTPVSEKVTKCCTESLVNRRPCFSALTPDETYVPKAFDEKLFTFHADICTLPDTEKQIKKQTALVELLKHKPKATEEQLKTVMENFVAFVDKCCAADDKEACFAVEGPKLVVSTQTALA
`C=C(C(=O)CC[C@@H](OC(=O)c1ccccc1-c1ccccc1C(=O)O)c1ccc(OCCO)cc1)C(C)C` had a composite z-score of 0.0832.
The value for `COCCOC(=O)N1C(=O)[C@@]2(c3cc(C#CCCO)ccc31)[C@H](C(=O)N1CCN(c3ncccn3)CC1)[C@H]1C(=O)O[C@H](c3ccccc3)[C@H](c3ccccc3)N1[C@@H]2c1ccc(OCCO)cc1` was 0.788; that for `O=C1OC[C@@H](c2ccccc2)n2cc(/C=C/c3ccccc3)cc21` was -0.456.
Turning to `CCOC(=O)C[C@H]1[C@H](OC(=O)c2cc3ccccc3oc2=O)[C@@H](NC(=O)Cc2ccc(OC)cc2)c2cc(OCCCO)ccc2N1C(=O)Cc1ccc(OC)cc1`, the composite z-score is 0.112.
The compound `C=CCN1C(=O)[C@@]2(O[C@@H](CCO)[C@H]([Si](C)(C)c3ccc(OC)cc3)[C@H]2C)c2cc(N3CCCCC3=O)ccc21` yielded a composite z-score of 0.446.
Compound `COc1ccc(CCNC(=O)[C@@]2(C)c3ccccc3C(=O)N(Cc3ccc(OC(F)(F)F)cc3)[C@H]2c2ccc(CO)cc2)cc1` had a composite z-score of -0.146.
Consider `COC(=O)[C@@]1(Cc2ccccc2)[C@H]2c3cc(C(=O)N(C)C)n(CCF)c3C[C@H]2CN1C(=O)c1ccccc1`, for which the composite z-score was determined as 1.11.
In turn, `COc1ccc(NN2C(C(O)c3ccc(F)cc3)C=CC3C(=O)N(C4CCCCC4)C(=O)C32)cc1` (centres undefined) displayed a composite z-score of 0.861.
As for `COC(=O)[C@@]1(Cc2ccc(F)cc2)[C@H]2c3cc(C(=O)N(C)C)n(Cc4ccsc4Br)c3C[C@H]2CN1C(=O)c1ccccc1`, the composite z-score was 0.745.
As for `COc1ccc(NN2C(C(O)c3ccccc3)C=CC3C(=O)N(C4CCCCC4)C(=O)C32)cc1` (centres undefined), the figure is 0.74.
As for `C=CC[C@H](OC(=O)Nc1ccc(SC)cc1)c1ccc(O)c(F)c1`, the figure is 0.333; as for `CO[C@H]1O[C@H](CO)[C@@H](OC(=O)CCc2ccccc2)[C@@H]2OC(=O)[C@@H](Cc3ccc4ccccc4c3)C/C=C/C[C@H](Cc3ccc4ccccc4c3)C(=O)O[C@@H]12`, 0.199; as for `COC(=O)[C@H](Cc1ccccc1)N1CC(C)(OC)O[C@@H](Cc2ccccc2)[C@H]1/C=C/C1CC1` (some centres undefined), -0.266.
The compound `C[C@H]1C2[C@H](Cc3ccccc3)NC(=O)[C@]23C(=O)N[C@@H](Cc2ccccc2)C(=O)N2CCC[C@H]2C(=O)NC/C=C/CC/C=C/C3[C@@H]2O[C@]12C` (some centres undefined) yielded a composite z-score of 0.688.
In turn, `C=C(C(=O)CC[C@@H](OC(=O)c1ccccc1-c1ccccc1C(=O)O)c1cccc(OCCO)c1)C(C)C` registered a composite z-score of -0.757.
`C=C(CCCC)C(=O)CC[C@H](OC(=O)c1ccccc1-c1ccccc1C(=O)O)c1cccc(OCCO)c1` returned a composite z-score of 0.314.
Turning to `C=C(CCCC)/C(=C/C[C@@H](OC(C)=O)c1cccc(OCCO)c1)c1cc(C(=O)OC)ccc1OC`, the composite z-score was 0.119.
For the compound `CCCCCN1CC=CC23O[C@@H]4/C=C\CCCOC(=O)C4[C@H]2C(=O)N(CCO)[C@@H]3C1=O` (some centres undefined), the composite z-score was determined as 0.73.
`O=C1NC(=O)C2C1C=CC(C(O)C1CCCCC1)N2Nc1ccccn1` (centres undefined) came in with a composite z-score of 0.516.
In turn, `COC(=O)C1(CC(C)C)C=C2C(=C(C)C(=O)C2C)CN1` (centres undefined) yielded a composite z-score of -0.293.
As to `Cc1ccc(N2C(=O)c3ccccc3[C@@H](C(=O)NCCN3CCOCC3)[C@@H]2c2ccc(CO)cc2)nc1`, the composite z-score was determined as 0.132.
In turn, `COCCOC(=O)N1C(=O)[C@@]2(c3cc(C#CCNC(N)=O)ccc31)[C@H](c1ccc(O)cc1)N1[C@H](c3ccccc3)[C@H](c3ccccc3)OC(=O)[C@H]1[C@@H]2C(=O)N1CCc2cc(OC)c(OC)cc2C1` yielded a composite z-score of 0.397.
On to `O=C(NC1CC1)[C@@H]1c2ccccc2C(=O)N(C2CCCCC2)[C@H]1c1ccc(CO)cc1`, for which the composite z-score is -0.0383.
As to `COc1ccc([Si](C)(C)[C@@H]2[C@@H](CC(=O)N(CCO)Cc3ccccc3)O[C@]3(C(=O)N(Cc4cccc(I)c4)c4ccccc43)[C@H]2C)cc1`, the composite z-score is -0.783.
